This note sets out measurements from PubChem BioAssay AID2242 (National Center for Advancing Translational Sciences (NCATS), 2010).

The structures appear in SMILES notation. About 720 (0.36%) of roughly 200,000 compounds were called active. Another 8% or so got no clear call; they are omitted. Calls come from the whole dose curve; as a rule, active = well fitted activation curve with a large enough effect; inconclusive = small, poorly fitted or top-dose-only effect, or effect the other way, or another doubt; inactive = flat fitted curve, though single readings scatter. Some of the results follow.
Potency is the fitted concentration of half-maximal effect.

The target of this assay is Lysosomal alpha-glucosidase (Homo sapiens) (UniProt P10253). The experiment in a line: qHTS Assay for Activators of Human alpha-Glucosidase as a Potential Chaperone Treatment of Pompe Disease. Note: nearly all actives have a fitted effect of over 80% in size. The conditions noted are these: purified enzyme, 4-MU-alpha-glucoside fluorescence, 20 min; series mostly up to 76.9 µM. The text has this:
NIH Chemical Genomics Center [NCGC] NIH Molecular Libraries Probe Production centers Network [MLPCN] MLPCN Grant: 1R03MH084841-01 Assay Submitter (PI): Wei Zheng NCGC Assay Overview: Alpha-glucosidase is responsible for hydrolysis of terminal, non-reducing 1,4-linked alpha-D-glucose residues with release of alpha-D-glucose. It is a lysosomal hydrolase that is required for the degradation of a small percentage (1-3%) of cellular glycogen in human. Deficiency of this enzyme results in glycogen-storage disease type II (GSDII), also referred to as Pompe disease, an autosomal recessive disorder. Structurally normal glycogen is accumulated in lysosomes and cytoplasm in affected patients, primarily in muscle tissues. Excessive glycogen storage within lysosomes may interrupt normal functioning of other organelles and leads to cellular injury. In turn, this leads to enlargement and dysfunction of the entire organ involved (eg, cardiomyopathy and muscle weakness). It has reported that the improper folding and trafficking of alpha-glucosidase resulting from the genetic mutations may account for a significant number of Pompe patients. […] We optimized this alpha-glucosidase assay in 1536-well plate format for identifying the novel small molecule inhibitors with the structures other than the sugar analogs in order to develop the new pharmacological chaperones, but are also able to detect potential activators. In conjunction with assays against alpha-galactosidase (AID 1467), fluorogenic false positive compounds can be identified.
NCGC Assay Protocol Summary: This is a fluorogenic enzyme assay with 4-methylumbelliferyl-alpha-D-[…] as the substrate and human alpha-glucosidase as the enzyme preparation. Upon the hydrolysis of this fluorogenic substrate, the resulting product, 1. 4-methyllumbelliferone, can be excited at 365 nm and emits at 440 nm which can be detected by a standard fluorescence plate reader. Data were normalized to the controls for basal activity (without enzyme) and 100% activity (with enzyme). In the AC50 values were determined from concentration-response data modeled with the standard Hill equation. Assay buffer: 50 mM citric acid (titrated with potassium phosphate to pH 5.0), 0.005% Tween-20, pH 5.0. (pH 5.0 is an optimal condition for this enzyme assay) 1536-well assay protocol for the human alpha-glucosidase: (1) Add 2 ul/well of enzyme (4 nM final) (2) Add 23 nL compounds in DMSO solution. The final titration was 0.7 nM to 77 uM. (3) Add 1 ul of substrate (400 uM final) (4) Incubate at room temperature for 20 min. (5) Add 2 ul stop solution (1M NaOH and 1M Glycine mixture, pH 10) (6) Detect the assay plate in a ViewLux plate reader (PerkinElmer) with Ex=365 nm and Em=440nm. Keywords: Alpha-glucosidase, Pompe Disease, pharmacological chaperone, chaperone therapy, high throughput screening, alpha-glucosidase inhibitor, MLSMR, MLSCN, NIH Roadmap, qHTS and NCGC
(qHTS replaces the single test concentration by a dilution series.)
Regarding `COc1cc(=O)n(C)c2cc(N(C)C)ccc12`, the Potency is 31.6 µM (active). As for `C=CCn1c(-c2ccc(OC)cc2)nc2nc3ccccc3nc21`, the Potency is 35.5 µM (active). In the case of `O=C(NCCc1ccccc1)c1cnc2ccccn2c1=O` it was 25.1 µM (active); in that of `CCC(C)n1c(-c2cccs2)nc2nc3ccccc3nc21` (stereo unspecified), 35.5 µM (active); in that of `CC(C)c1cc(NCCCN2CCOCC2)n2c(nc3ccccc32)c1C#N`, 31.6 µM (active). In the case of `Cc1ccc(Cn2cccc(-c3nc4ccccc4s3)c2=O)cc1` it was 28.2 µM (active); in that of `O=c1oc2cc(O)ccc2c2c1CCCC2`, 35.5 µM (active). In the case of `CC(C)Cn1c(-c2cccs2)nc2nc3ccccc3nc21` it was 35.5 µM (active). Turning to `CCOC(=O)c1cccc(-n2c(-c3ccc(OC)cc3)nc3nc4ccccc4nc32)c1`, the Potency is 5.01 µM (active).

With `O=c1c(-c2nc3ccccc3s2)cccn1Cc1ccc(Cl)c(Cl)c1`, the Potency was 28.2 µM (active). As for `Cc1cccc(-n2c3nc(=O)[nH]c(=O)c-3cc3c(C)nn(-c4ccccc4)c32)c1`, the figure is 20 µM (active); as for `Cc1[nH]c2ccccc2c1C(O)CN1CCN(c2cccc(C(F)(F)F)c2)CC1` (stereo unspecified), 35.5 µM (active); as for `C=CCn1c(-c2cccs2)nc2nc3ccccc3nc21`, 35.5 µM (active). As to `CC1(C)CN(c2ccc(-c3ccnc4ncnn34)cc2)C1=O`, the Potency was 28.2 µM (active). For the compound `O=c1c(-c2nc3ccccc3s2)cccn1Cc1ccc(Cl)cc1`, the Potency is 10 µM (active). As for `COc1ccc(-c2cn3cccnc3n2)cc1`, the figure is 35.5 µM (active); as for `COCCCn1cnc2oc3nc4ccccc4nc3c2c1=O`, 35.5 µM (active); as for `O=C(c1cc2c(ccc3ccccc32)oc1=O)N1CCCC1`, 31.6 µM (active). In the case of `O=C(O)c1cc2c(ccc3ccccc32)oc1=O` it was 35.5 µM (active); in that of `COc1ccc(-c2c(C#N)c(N)nc3c2CCc2ccccc2-3)cc1OC`, 35.5 µM (active). In the case of `CC(=O)Nc1cc2ccc(OC(C)=O)cc2oc1=O` it was 35.5 µM (active); in that of `Cc1cccn2c(=O)c3cc(C(=O)NCCCN4CCCC4=O)n(C)c3nc12`, 35.5 µM (active). `Cc1ccc2nc3c(cc(C(=O)NCCCn4ccnc4)n3C)c(=O)n2c1`: the Potency is 35.5 µM (active). As for `COC(=O)C1=CN(Cc2ccc(OC)cc2)C=C(C(=O)OC)C1c1cccs1`, the figure is 25.1 µM (active). As for `CCc1cc2c3c(c(=O)oc2cc1O)CCCC3`, the figure is 28.2 µM (active); as for `Cc1cccc(-n2c3nc(=O)[nH]c(=O)c-3cc3c(C)nn(-c4ccccc4)c32)c1C`, 22.4 µM (active); as for `COc1cc2nc(N(C)CCCNC(=O)C3CCCO3)nc(N)c2cc1OC` (stereo unspecified), 35.5 µM (active). In the case of `Cc1ccc(-c2cn3cccnc3n2)cc1` it was 35.5 µM (active).

`COC(=O)C1=CN(Cc2ccc(OC)cc2)C=C(C(=O)OC)C1c1ccsc1`: the Potency is 25.1 µM (active). As for `O=c1c(-c2nc3ccccc3s2)cccn1Cc1ccccc1`, the figure is 39.8 µM (active); as for `CCCn1c(-c2cccs2)nc2nc3ccccc3nc21`, 35.5 µM (active).
